By inhibition is commonly meant the change of the read-out against control, counted positive when it falls.

The campaign covered roughly 290,000 compounds. About 260 (0.09%) were called active. This is one part of a sample in which actives are shown more often than they occur. No stated cut-off is given here; in the data, active means inhibition above about 50%; inactive means the rest. Results with a measured potency or affinity are listed apart.

In PubChem BioAssay AID1778 (Sanford-Burnham Center for Chemical Genomics, 2009) one finds inhibition data, which are given here for 96 molecules.

In the experiment the target is Kappa-type opioid receptor (Homo sapiens) (UniProt P41145). Briefly: KOR antagonists, beta-arrestin recruitment, cell-based, luminescence, uHTS (AID 1778). Conditions: antagonist mode, active compounds read high; at 10 µM unless noted.
Kappa-type opioid receptor (Homo sapiens), sequence (P41145 whole entry, looked up): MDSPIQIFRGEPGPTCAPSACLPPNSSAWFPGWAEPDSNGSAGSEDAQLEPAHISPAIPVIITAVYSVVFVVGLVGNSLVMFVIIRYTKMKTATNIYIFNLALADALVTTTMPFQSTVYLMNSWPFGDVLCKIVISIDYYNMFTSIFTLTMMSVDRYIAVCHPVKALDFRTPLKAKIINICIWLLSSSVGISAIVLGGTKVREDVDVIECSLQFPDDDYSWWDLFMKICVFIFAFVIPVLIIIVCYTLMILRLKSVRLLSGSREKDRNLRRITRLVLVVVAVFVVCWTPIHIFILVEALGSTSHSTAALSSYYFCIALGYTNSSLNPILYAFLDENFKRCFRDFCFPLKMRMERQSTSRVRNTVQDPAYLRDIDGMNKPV
On to `Cc1oc2c(c(=O)c1C)C(=O)CC(c1ccccc1)C2` (stereo unspecified), for which the inhibition is -21.1% (inactive).

Turning to `COc1ccc(-c2c(C)[nH]n3c(=O)c(Cc4ccccc4)c(C)nc23)cc1`, the inhibition was -5.1% (inactive).

With `COc1cccc(CN2CCN(C(=O)c3oc4c(F)cccc4c3C)CC2=O)c1`, the inhibition is -26.9% [at 20 µM] (inactive).

Take `CCn1c(SCC(=O)NC2CCCCC2)nnc1-c1ccco1`: the inhibition is -10.6% (inactive).

Regarding `C/C=N/NC(=O)CCNC(=O)c1ccccc1`, the inhibition was -40% (inactive).

Turning to `O=C(NNc1ccccn1)C(c1ccccc1)c1ccccc1`, the inhibition was 11.4% (inactive).

For the molecule `CCOc1ccccc1C(=O)NC1CC2CCCC(C1)N2Cc1ccccc1` (stereo unspecified), the inhibition is 5.8% (inactive).

For `O=C(CCN1CCN(c2ccccc2)CC1)Nc1nccs1`, the inhibition was 11.6% (inactive).

`CC1(C)Cc2c(sc3c4nnnn4c4nnnn4c23)CO1`: the inhibition was 56.4% (active).

For the molecule `Cc1ccc(/C=C2\SC(=S)N(c3cccnc3)C2=O)cc1`, the inhibition is -11.9% (inactive).

As for `Cc1ccc(N=Nc2ccc(O)c3ncccc23)cc1C`, the inhibition was 60.3% (active).

With `CCOCCCNC(=O)c1cc(=O)n(Cc2cccc(C)c2)c2ccccc12`, the inhibition is 3.1% (inactive).

Regarding `COc1cc(NS(=O)(=O)c2cn(C)cn2)cc(OC)c1`, the inhibition is -11.4% (inactive).

For the molecule `Oc1c(I)cc(I)c2cccnc12`, the inhibition is -35.5% (inactive).

Regarding `COc1ccc(NC(=O)c2ccccc2)cc1NS(=O)(=O)c1ccc(F)cc1`, the inhibition is -5% (inactive).

`COc1cc(/C=N/n2nnnc2N)ccc1OC(C)C`: the inhibition was 26.9% (inactive).

For `CCS(=O)(=O)c1ccc(OC)c(N=Nc2ccc(O)c3ncccc23)c1`, the inhibition was 1.8% (inactive).

For `CC(C)[C@H](NC(=O)[C@@H]1Cc2ccccc2CN1)C(=O)Nc1ccc2c(c1)OCCO2`, the inhibition was -1.1% (inactive).

Turning to `COc1ccc(C(=O)Nc2ccccc2C(=O)N/N=C/c2ccncc2)cc1OC`, the inhibition is -18.4% (inactive).

In the case of `O=C1/C(=C/c2ccco2)SC(=S)N1c1cccnc1`, the inhibition is -2.4% (inactive).

With `Nc1cc(=O)[nH]c(SCC(=O)Nc2cc([N+](=O)[O-])ccc2Cl)n1`, the inhibition was 15.1% (inactive).

For `COc1ccc(/C=C/c2ccc3cccc(O)c3n2)cc1Br`, the inhibition is -9.3% (inactive).

`Cc1cc(N)nc2nc(C(F)(F)F)nn12`: the inhibition is -5.6% (inactive).

As to `O=C(NC1(C(F)(F)F)OCCO1)c1ccc(F)cc1`, the inhibition is -28.6% [at 20 µM] (inactive).

Regarding `Cc1ccc(C(=O)O)cc1-n1c(=O)n(Cc2ccccc2)c(=O)c2[nH]cnc21`, the inhibition is -9.2% (inactive).

As to `CCOC(=O)N1CCN(C(=O)CNC(=O)c2ccc(Br)o2)CC1`, the inhibition is 3.7% [at 20 µM] (inactive).

On to `CC1=NN(c2ccc(C)cc2)C(=O)/C1=C\C=C\c1ccccc1`, for which the inhibition is -74.7% (inactive).

Consider `COc1cc(/C=C/c2ccc3cccc(O)c3n2)cc(OC)c1OC`, for which the inhibition was -5.8% (inactive).

With `CCc1cc2c(=O)[nH]c(-c3ccccn3)nc2s1`, the inhibition is 104% (active).

For `Cc1cccc(Cc2cnc(NC(=O)c3ccc(C)o3)s2)c1`, the inhibition was -9.9% (inactive).

For `Cc1ccc2nc(N3C(=O)CNC3=S)sc2c1`, the inhibition is 45.5% (inactive).

For `CN(C)S(=O)(=O)c1cccc(NC(=O)c2cc(=O)[nH]c3ccccc23)c1`, the inhibition was -14.8% [at 20 µM] (inactive).

In the case of `NC(=S)c1ncc(C(F)(F)F)cc1Cl`, the inhibition is -11.8% (inactive).

For `CCCCN(CCCNC(=O)C1CCN(S(=O)(=O)CC)CC1)c1ccccc1`, the inhibition is 23.2% (inactive).

Turning to `CC(=O)Nc1ccc(NC(=O)c2nc(S(=O)(=O)Cc3ccccc3)ncc2Cl)cc1`, the inhibition was 23.7% (inactive).

`Oc1ccc(Nc2ccnc3cc(Cl)ccc23)cc1`: the inhibition is 25.2% (inactive).

Take `O=C1C(Cl)=C(Nc2ccc3cn[nH]c3c2)C(=O)c2ccccc21`: the inhibition was 76.4% (active).

As for `O=C(NCCc1ccccc1)C1CC(=O)N(C2CCCC2)C1` (stereo unspecified), the inhibition was -27.2% (inactive).

For the molecule `Nc1c2c(nc3sc4c(c13)CCCC4)CCCCCC2`, the inhibition is -20.4% (inactive).

Take `COc1cc2c(cc1OC)C1(CCCC1)CNC2C` (stereo unspecified): the inhibition was 7.4% (inactive).

On to `CCOc1ccc(C(=O)NCC(=O)OCC(=O)N2CCCCC2)cc1`, for which the inhibition was -18.2% (inactive).

Take `O=C(NNc1nc2c(F)cc(F)cc2s1)c1ccccc1`: the inhibition is 30.3% (inactive).

For the molecule `O=C(CCN1C(=O)S/C(=C/c2ccc(Cl)cc2)C1=O)N1CCOCC1`, the inhibition is 36.7% (inactive).

Consider `CCN(CC)CCn1c2ccccc2c2cnc(N=CN(C)C)c(C#N)c21`, for which the inhibition is -24.3% (inactive).

With `Cc1ccc(N2CCCn3c2nc2c3c(=O)n(CCN3CCOCC3)c(=O)n2C)cc1`, the inhibition was -16.1% (inactive).

Take `C=C1C(=O)O[C@@H]2C[C@@H](C)[C@@H]3C=CC(=O)[C@@]3(C)[C@@H](OC(C)=O)[C@H]12`: the inhibition is 26.1% (inactive).

Consider `Cc1nc2c(-c3ccccc3)c(C)[nH]n2c(=O)c1Cc1ccccc1`, for which the inhibition is -10.5% [at 20 µM] (inactive).

Consider `CN1N=C(C(=O)N2CCc3c([nH]c4ccccc34)C2c2ccccc2Cl)CCC1=O` (stereo unspecified), for which the inhibition is -7% (inactive).

On to `CCN(CC)C(=O)Sc1cccc2cccnc12`, for which the inhibition is 19.2% (inactive).

Take `COc1ccc(N=Nc2ccc3ccccc3c2)c(O)c1`: the inhibition is -6.2% [at 20 µM] (inactive).

For the molecule `CC(=O)c1cc2c(ccc3ccccc32)oc1=O`, the inhibition is -8.6% (inactive).

With `COc1ccc(C(=O)Nc2ccc(S(=O)(=O)Nc3nccnc3OC)cc2)cc1`, the inhibition was -19% (inactive).

As to `CC(C(=O)O/N=C(\N)c1ccccn1)c1ccc([N+](=O)[O-])cc1` (stereo unspecified), the inhibition was -1.4% (inactive).

On to `COC(=O)CCC(=O)Nc1c(C)n(C)n(-c2ccccc2)c1=O`, for which the inhibition was 22.3% [at 20 µM] (inactive).

Consider `COc1ccccc1N1CCN(Cc2ccc(O)c3ncccc23)CC1`, for which the inhibition is -12.2% (inactive).

As for `N#C/C(=C/c1ccco1)C(N)=S`, the inhibition is -13.4% (inactive).

For the molecule `Oc1ccc(CN2CCCCC2)c2cccnc12`, the inhibition is -7.4% (inactive).

Regarding `O=C(O)c1ccccc1NS(=O)(=O)c1cccc2cccnc12`, the inhibition is 1.8% (inactive).

As for `COc1ccc(C(=O)NC2CC3CCCC(C2)N3Cc2ccccc2)cc1` (stereo unspecified), the inhibition is 26.9% (inactive).

On to `Oc1ccccc1N=Nc1nc(-c2ccccc2)c(-c2ccccc2)[nH]1`, for which the inhibition was 33.6% (inactive).

As to `Oc1ccc(N=Nc2ccc3c(c2)OCCO3)c2cccnc12`, the inhibition is 68.5% (active).

As for `Cc1ccc(C)n1-n1c(C)nc2scc(-c3ccccc3)c2c1=O`, the inhibition is -3.4% (inactive).

With `CCCC1=C(C(=O)OCC)C(c2c(C)nn(-c3ccccc3)c2Cl)C(C#N)=C(N)O1` (stereo unspecified), the inhibition is -61.5% (inactive).

As to `CCc1nnc(NC(=O)CSc2nnc(CNc3cccc(Cl)c3)n2CC)s1`, the inhibition was -7.1% (inactive).

Consider `C/C(=N\NC(=O)c1cccc(Br)c1)c1cccnc1`, for which the inhibition is -7.4% (inactive).

Consider `COc1ccc(OC)c2c1C(=O)c1ccccc1C2=O`, for which the inhibition is -4.5% (inactive).

On to `O=c1cc(-c2ccccc2)[nH]n1-c1nc2ccccc2[nH]1`, for which the inhibition is 11.5% (inactive).

On to `O=c1cc(-c2ccccc2)nc(Cc2c(Cl)cccc2Cl)[nH]1`, for which the inhibition was 29.4% (inactive).

With `O=C(N/N=C/c1cc(Br)cc([N+](=O)[O-])c1O)c1ccc(NC(=O)c2ccc(F)cc2)cc1`, the inhibition is -22.2% (inactive).

As for `C[C@@H]1CCC[C@]2(O[C@H](CCO)C[C@H](O)[C@H]2O)O1`, the inhibition is 47.9% (inactive).

`Cc1ccccc1N(C(=O)Cn1nnc(-c2cccs2)n1)C(C(=O)NCCC(C)C)c1ccco1` (stereo unspecified): the inhibition was 23.7% (inactive).

For the molecule `Cc1cccc(CSc2ccc3nnc(-c4ccccn4)n3n2)c1`, the inhibition is 8.5% (inactive).

With `Cc1ccc(C(=O)Sc2cccccc2=O)cc1`, the inhibition is 88.3% (active).

On to `COc1ccc(OCC(=O)Nc2cc(NC(=O)c3ccco3)ccc2OC)cc1`, for which the inhibition is 4.9% (inactive).

For the molecule `Cc1[nH][nH]c(=O)c1C(c1c(C)[nH][nH]c1=O)c1cn(Cc2ccc(F)cc2)c2ccccc12`, the inhibition is 53.6% (active).

Turning to `Oc1ccc(N=Nc2ccc3c(c2)OCO3)c2ccccc12`, the inhibition is 85.1% (active).

As for `C/C(=N\Nc1nc2ccccc2[nH]1)c1ccc(C)o1`, the inhibition is 33.8% (inactive).

In the case of `Cc1nc(CSc2ccc(Cl)cc2)cs1`, the inhibition is 1.3% (inactive).

As for `C/C(=N\NC(=O)C(c1ccccc1)c1ccccc1)c1ccc(O)cc1`, the inhibition was -26.8% [at 20 µM] (inactive).

Turning to `O=[N+]([O-])c1ccccc1S(=O)(=O)Nc1ncccn1`, the inhibition is -24.4% (inactive).

Turning to `N=C1S/C(=C\c2ccco2)C(=O)N1c1ccc2c(c1)OCO2`, the inhibition is -11.9% [at 20 µM] (inactive).

On to `O=C(NNC(=O)C12CC3CC(CC(C3)C1)C2)c1cnccn1`, for which the inhibition is 27.4% (inactive).

Turning to `CC(C)(C)C(=O)/C(C#N)=C/c1cccs1`, the inhibition was 1.1% (inactive).

Regarding `O=C(O)/C(=C/c1ccco1)c1ccccc1`, the inhibition was -9.6% (inactive).

In the case of `Oc1c(Cl)cc(CN2CCCCC2)c2cccnc12`, the inhibition is -1.6% (inactive).

Take `COc1ccc(C(NC(=O)c2ccc(=O)[nH]c2)C(=O)Nc2ccc(C(C)C)cc2)cc1` (stereo unspecified): the inhibition is -5% (inactive).

As to `CCCCC(CC)C(=O)NCc1ccc(F)cc1` (stereo unspecified), the inhibition was 8% (inactive).

In the case of `Cc1ccc(S(=O)(=O)Nc2cccc3ncccc23)s1`, the inhibition was 107% (active).

As for `O=C(NNC(=O)c1ccccc1[N+](=O)[O-])c1ccccn1`, the inhibition was -1.3% [at 20 µM] (inactive).

Regarding `O=C(Nc1nc2c(F)cc(F)cc2s1)c1ccco1`, the inhibition was -20.5% [at 20 µM] (inactive).

On to `OCC1(Cc2cccc(Cl)c2)CCCN(Cc2sc(N3CCCC3)nc2Cl)C1` (stereo unspecified), for which the inhibition is -39.6% [at 20 µM] (inactive).

With `Oc1csc(Cc2nc(-c3ccc4ccccc4c3)cs2)n1`, the inhibition was 22.5% (inactive).

With `O=C1CCC([N+](=O)[O-])C(c2ccc(Cl)cc2)N1` (stereo unspecified), the inhibition is -23.8% (inactive).

`CNc1ccc(OC(F)F)cc1C(=O)c1ccccc1`: the inhibition was 17.2% (inactive).

On to `O=C(NCc1ccc(Cl)cc1)c1cc(=O)[nH]c2ccccc12`, for which the inhibition was -54.2% (inactive).

As to `Oc1c(CN2CCCCC2)cc(Br)c2cccnc12`, the inhibition was -1.9% (inactive).
